The source made the active and inactive calls. Unless noted, the rule behind the calls is not given here.
Assays:
[1] = system: XIP peptide (Xip251-270) binding; test: XIP fragment 251-270 binding compounds – biochemical, small-molecule microarray, fluorescence 635/667 nm, 0.1 µg/mL protein, primary screen (AID 1182); conditions: fluorescent protein binding, 635 nm, higher = more signal, called active from +8 up or from −8 down
[2] = system: XIP peptide (Xip251-270); test: compounds binding XIP fragment 251-270 – biochemical, small-molecule microarray, fluorescence 635/667 nm, 0.5 µg/mL protein, primary screen (AID 1183); conditions: fluorescence 635 nm, higher = more signal
[3] = blood-stage malaria parasite viability loss – strain 3D7, DAPI fluorescence, 100 nL, primary screen (AID 1184);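 note: parasites grown inside human red blood cells in medium with human serum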; conditions: P. falciparum 3D7 growth, 3 d, higher = more signal
[4] = target: Homeobox protein Hox-A13 (Mus musculus) (UniProt Q62424); test: disruptors of Hoxa13 oligonucleotide interaction – biochemical, fluorescence polarization, labeled oligonucleotide, primary screen (AID 1185); conditions: Hoxa13:DNA binding, 15 min, higher = more signal, called active from +8 up or from −8 down
[5] = blockers of DNA damage checkpoint Chk1 activation – imaging, HeLa, hydroxyurea, phospho-Chk1 antibody, percent positive cells, primary screen (AID 1186); conditions: hydroxyurea-induced phospho-Chk1 immunofluorescence imaging, higher = more signal
[6] = blockers of DNA damage checkpoint Chk1 activation – imaging, HeLa, hydroxyurea, phospho-Chk1 nuclear intensity, primary screen (AID 1187); conditions: hydroxyurea-induced phospho-Chk1 immunofluorescence imaging, higher = more signal

Homeobox protein Hox-A13 (Mus musculus), sequence (Q62424 whole entry, looked up): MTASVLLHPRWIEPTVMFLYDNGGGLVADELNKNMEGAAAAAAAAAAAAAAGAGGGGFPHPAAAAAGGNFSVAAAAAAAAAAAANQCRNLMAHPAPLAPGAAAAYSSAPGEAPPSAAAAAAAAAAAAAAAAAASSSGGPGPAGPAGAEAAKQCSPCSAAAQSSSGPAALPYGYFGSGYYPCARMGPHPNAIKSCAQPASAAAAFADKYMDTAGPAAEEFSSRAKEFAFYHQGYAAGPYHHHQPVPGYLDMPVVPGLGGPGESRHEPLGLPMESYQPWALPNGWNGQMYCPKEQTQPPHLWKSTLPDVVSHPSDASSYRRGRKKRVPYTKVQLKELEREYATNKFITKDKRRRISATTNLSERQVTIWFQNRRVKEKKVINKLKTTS

| SMILES | composite z-score [1] | composite z-score [2] | z-score [3] | z-score [4] | z-score [5] | z-score [6] |
| --- | --- | --- | --- | --- | --- | --- |
| O=C(NCCN1CCOCC1)[C@@H]1c2ccccc2C(=O)N(Cc2ccccc2)[C@H]1c1ccc(CO)cc1 | -0.181 (inactive) | -0.314 | 0.681 | -3.79 (inactive) | -0.697 (inactive) | -0.974 (inactive) |
| CCOC(=O)C=Cc1ccccc1O | 1.39 (inactive) | 0.322 | -1.39 | -0.772 (inactive) | -0.312 (inactive) | -0.678 (inactive) |
| COc1ccc([Si](C)(C)[C@H]2[C@H](CC(=O)N3CCC[C@H]3CO)O[C@@]3(C(=O)N(Cc4ccc(N5CCC5=O)cc4)c4ccccc43)[C@@H]2C)cc1 | 1.18 (inactive) | 0.709 | -0.986 | -3.74 (inactive) | 0.312 (inactive) | -0.36 (inactive) |
| COCCCNC(=O)[C@@]1(Sc2ccc(C)cc2)CC(=O)N(Cc2ccccc2Cl)[C@@H]1c1ccc(CO)cc1I | -0.517 (inactive) | 0.194 | 1.22 | -2.55 (inactive) | 0.234 (inactive) | 0.456 (inactive) |
| CCOC(=O)C1=C[C@@H](C(C)(C)C)N(S(=O)(=O)c2ccc(C)cc2)[C@H]1c1ccccc1 | 0.19 (inactive) | 0.311 | -2.01 | -0.661 (inactive) | 0.327 (inactive) | -0.0853 (inactive) |
| O=C(NCC(O)CO)[C@@]1(CCS(=O)(=O)c2ccccc2)COC(c2ccc(OCCCO)cc2)=N1 (some centres not stated) | -0.119 (inactive) | 0.696 | -0.475 | -5.1 (inactive) | -0.275 (inactive) | -0.556 (inactive) |
| COC(=O)[C@@]1(Cc2ccc(OC)cc2)[C@H]2c3cc(C(=O)N4CCCC4)n(Cc4ccc(S(C)(=O)=O)cc4)c3C[C@H]2CN1C(=O)c1ccccc1 | 0.807 (inactive) | 0.511 | -1.42 | -3.91 (inactive) | 0.364 (inactive) | 0.202 (inactive) |
| [N-]=[N+]=Nc1ccccc1C[C@]1(C(=O)NCc2ccccc2)COC(c2ccc(OCCCO)cc2)=N1 | 0.261 (inactive) | 0.651 | -2.38 | -5.36 (inactive) | -0.364 (inactive) | -0.571 (inactive) |
| Cc1ccccc1C(O)C1C=CC2C(=O)N(c3ccccc3)C(=O)C2N1Nc1ccc([N+](=O)[O-])cc1 (configuration not stated) | 1.61 (inactive) | 0.618 | -0.42 | -3.91 (inactive) | -0.0666 (inactive) | -0.614 (inactive) |
| CC(CO)N1C(=O)[C@@H]2[C@H]3C(=O)OCC=C[C@H]3OC23C=CCN(c2ccc(Cl)cc2)C(=O)[C@@H]13 (some centres not stated) | -0.4 (inactive) | -0.862 | 0.599 | -3 (inactive) | -0.985 (inactive) | -0.995 (inactive) |
| C=CCNC(=O)[C@@H]1[C@H]2C(=O)O[C@H](c3ccccc3)[C@H](c3ccccc3)N2[C@H](c2ccc(O)cc2)[C@@]12C(=O)N(C(=O)OCCOC)c1ccc(C#CCCO)cc12 | 2.07 (inactive) | 0.749 | 1.05 | -3.19 (inactive) | 0.116 (inactive) | -0.365 (inactive) |
| COCCOC(=O)N1C(=O)[C@@]2(c3ccccc31)[C@H](c1ccccc1OCCO)N1[C@H](c3ccccc3)[C@H](c3ccccc3)OC(=O)[C@H]1[C@@H]2C(=O)N1CCCCCCC1 | 1.55 (inactive) | 0.846 | -2.01 | 2.31 (inactive) | 0.203 (inactive) | 0.424 (inactive) |
| CO[C@H]1O[C@H](CO)[C@@H](OC(=O)c2ccc(Br)cc2)[C@@H]2OC(=O)[C@H](Cc3ccccc3)C/C=C/C[C@@H](Cc3ccccc3)C(=O)O[C@@H]12 | -0.161 (inactive) | 0.629 | -0.949 | -5.27 (inactive) | -0.708 (inactive) | -1.06 (inactive) |
| CC(C)C(CO)N1C(=O)[C@@H]2[C@H]3C(=O)OCC=C[C@H]3OC23C=CCN(C(C)(C)C)C(=O)[C@@H]13 (some centres not stated) | 0.0887 (inactive) | 0.37 | -0.217 | -4.25 (inactive) | 0.337 (inactive) | -0.418 (inactive) |
| C=C(COC)/C(=C/C[C@H](OC(C)=O)c1cccc(OCCO)c1)c1cnc2ccccc2c1 | 1.46 (inactive) | 0.75 | -2.62 | -5.87 (inactive) | -0.104 (inactive) | 0.276 (inactive) |
| COCCOC(=O)N1C(=O)[C@@]2(c3cc(C#CC4(O)CCCCCC4)ccc31)[C@H](c1ccc(OCCO)cc1)N1[C@H](c3ccccc3)[C@H](c3ccccc3)OC(=O)[C@H]1[C@@H]2C(=O)Nc1nc2ccccc2s1 | 0.284 (inactive) | 0.78 | -0.726 | 1.07 (inactive) | 0.218 (inactive) | 0.561 (inactive) |
| [N-]=[N+]=NCc1ccccc1[C@H]1OC(c2ccc(OCCCO)cc2)=N[C@@]1(Cc1ccccc1)C(=O)NCCN1CCOCC1 | 0.0723 (inactive) | 0.816 | -2.28 | -0.974 (inactive) | -0.0389 (inactive) | 0.306 (inactive) |
| COCCOC(=O)N1C(=O)[C@@]2(c3cc(C#CCNC(N)=O)ccc31)[C@H](c1ccc(OCCO)cc1)N1[C@H](c3ccccc3)[C@H](c3ccccc3)OC(=O)[C@H]1[C@@H]2C(=O)NC[C@H](O)c1ccccc1 | 0.586 (inactive) | 0.644 | -0.599 | -1.94 (inactive) | -0.3 (inactive) | -0.102 (inactive) |
| COc1cc(NN2C(C(O)C3CCCCC3)C=CC3C(=O)N(c4ccccc4)C(=O)C32)cc(OC)c1OC (configuration not stated) | 1.15 (inactive) | 0.751 | -0.495 | -4.43 (inactive) | 0.0699 (inactive) | -0.253 (inactive) |
| COc1ccc([Si](C)(C)[C@H]2[C@H](CCO)O[C@@]3(C(=O)N(Cc4ccccc4)c4ccc(N5C(=O)c6ccccc6Oc6ccccc65)cc43)[C@@H]2C)cc1 | 0.823 (inactive) | 0.601 | -1.75 | -1.76 (inactive) | 0.564 (inactive) | -0.608 (inactive) |
| C=C[C@@H](OC)[C@H](OC(=O)Nc1ccc(OC)cc1)c1ccc(OC)c(O)c1 | 2.2 (inactive) | 0.462 | 1.46 | -2.54 (inactive) | 1.11 (inactive) | 1.39 (inactive) |
| CN(C)CCCC[C@@H]1NC(=O)[C@@H]2C[C@H](C(=O)O)[C@H](c3cccc(OCCO)c3)N2C1=O | 1.02 (inactive) | 0.0695 | -0.286 | -3.07 (inactive) | 0.043 (inactive) | 0.313 (inactive) |
